Data reported in PubChem BioAssay (NCATS).
Records with an inconclusive call do not appear. Active and inactive are the calls of the source. Calls come from the whole dose curve; as a rule, active = well fitted inhibition curve with a large enough effect; inconclusive = small, poorly fitted or top-dose-only effect; inactive = flat fitted curve, though single readings scatter.

Tests used:
[1] = qHTS profiling for inhibitors of Plasmodium falciparum proliferation (AID 504749); note: nearly all actives have a fitted effect of over 60% in size;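 for activity, negative = inhibition: 0% = DMSO vehicle and full inhibition = artemisinin control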; conditions: P. falciparum in erythrocytes, SYBR Green DNA, 72 h
Outline: (§1)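 SYBR Green fluorescence of parasite DNA, read after lysis and overnight dark incubation, measured growth over 72 h in erythrocyte culture at 0.3% parasitemia and 2.5% hematocrit. Data normalised to DMSO and 0.29 uM artemisinin, with plate-drift correction.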

3D7 = assay: as above; conditions: P. falciparum in erythrocytes, SYBR Green DNA, 72 h; series mostly up to 28.7 µM
Outline: as §1

7G8 = assay: as above; conditions: P. falciparum in erythrocytes, SYBR Green DNA, 72 h; series mostly up to 28.7 µM
Outline: as §1

AA1029 = assay: as above; conditions: P. falciparum in erythrocytes, SYBR Green DNA, 72 h; series mostly up to 28.7 µM
Outline: as §1

AS120 = assay: as above; conditions: P. falciparum in erythrocytes, SYBR Green DNA, 72 h; series mostly up to 28.7 µM
Outline: as §1

ATS189 = assay: as above; conditions: P. falciparum in erythrocytes, SYBR Green DNA, 72 h; series mostly up to 28.7 µM
Outline: as §1

ATS95 = assay: as above; conditions: P. falciparum in erythrocytes, SYBR Green DNA, 72 h; series mostly up to 28.7 µM
Outline: as §1

C2A = assay: as above; conditions: P. falciparum in erythrocytes, SYBR Green DNA, 72 h; series mostly up to 28.7 µM
Outline: as §1

CP185 = assay: as above; conditions: P. falciparum in erythrocytes, SYBR Green DNA, 72 h; series mostly up to 28.7 µM
Outline: as §1

CP191 = assay: as above; conditions: P. falciparum in erythrocytes, SYBR Green DNA, 72 h; series mostly up to 28.7 µM
Outline: as §1

CP192 = assay: as above; conditions: P. falciparum in erythrocytes, SYBR Green DNA, 72 h; series mostly up to 28.7 µM
Outline: as §1

CP194 = assay: as above; conditions: P. falciparum in erythrocytes, SYBR Green DNA, 72 h; series mostly up to 28.7 µM
Outline: as §1

CP201 = assay: as above; conditions: P. falciparum in erythrocytes, SYBR Green DNA, 72 h; series mostly up to 28.7 µM
Outline: as §1

CP203 = assay: as above; conditions: P. falciparum in erythrocytes, SYBR Green DNA, 72 h; series mostly up to 28.7 µM
Outline: as §1

CP211 = assay: as above; conditions: P. falciparum in erythrocytes, SYBR Green DNA, 72 h; series mostly up to 28.7 µM
Outline: as §1

CP215 = assay: as above; conditions: P. falciparum in erythrocytes, SYBR Green DNA, 72 h; series mostly up to 28.7 µM
Outline: as §1

CP217 = assay: as above; conditions: P. falciparum in erythrocytes, SYBR Green DNA, 72 h; series mostly up to 28.7 µM
Outline: as §1

CP237 = assay: as above; conditions: P. falciparum in erythrocytes, SYBR Green DNA, 72 h; series mostly up to 28.7 µM
Outline: as §1

CP238 = assay: as above; conditions: P. falciparum in erythrocytes, SYBR Green DNA, 72 h; series mostly up to 28.7 µM
Outline: as §1

CP247 = assay: as above; conditions: P. falciparum in erythrocytes, SYBR Green DNA, 72 h; series mostly up to 28.7 µM
Outline: as §1

[2] = at 28.7 µM (top of the series), parasite line A
[3] = at 28.7 µM (top of the series), parasite line B
Potency is the fitted concentration of half-maximal effect.

CN1CCN(CC(=O)N2c3ccccc3C(=O)Nc3cccnc32)CC1
inactive: activity, negative = inhibition [1, 2] -7.56% | activity, negative = inhibition [1, 3] -8.28% | Potency (3D7) | Potency (7G8) | Potency (AA1029) | Potency (AS120) | Potency (ATS189) | Potency (ATS95) | Potency (C2A) | Potency (CP185) | Potency (CP191) | Potency (CP192) | Potency (CP194) | Potency (CP201) | Potency (CP203) | Potency (CP211) | Potency (CP215) | Potency (CP217) | Potency (CP237) | Potency (CP238) | Potency (CP247)

CCNC(=O)N1CCN(CCCC(c2ccc(F)cc2)c2ccc(F)cc2)CC1
active: Potency ([1]; parasite line A) 1.12 µM | Potency ([1]; parasite line B) 1.26 µM | Potency (3D7) 7.08 µM | Potency (7G8) 2 µM | Potency (AA1029) 2.24 µM | Potency (AS120) 2.24 µM | Potency (ATS189) 1.12 µM | Potency (ATS95) 2.24 µM | Potency (C2A) 1.41 µM | Potency (CP185) 0.447 µM | Potency (CP191) 1.12 µM | Potency (CP192) 7.57 µM | Potency (CP194) 7.57 µM | Potency (CP201) 7.57 µM | Potency (CP203) 6.75 µM | Potency (CP211) 5.36 µM | Potency (CP215) 4.26 µM | Potency (CP217) 1.12 µM | Potency (CP237) 2.51 µM | Potency (CP238) 3.16 µM | Potency (CP247) 1 µM

CCn1ccnc1CC1COc2ccccc2O1 (stereo unspecified)
inactive: activity, negative = inhibition [1, 2] 10.6% | activity, negative = inhibition [1, 3] 1.07% | Potency (3D7) | Potency (7G8) | Potency (AA1029) | Potency (AS120) | Potency (ATS189) | Potency (ATS95) | Potency (C2A) | Potency (CP185) | Potency (CP191) | Potency (CP192) | Potency (CP194) | Potency (CP201) | Potency (CP211) | Potency (CP215) | Potency (CP217) | Potency (CP237) | Potency (CP238) | Potency (CP247)

CC(C(=O)O)c1ccc(CC2CCCC2=O)cc1 (stereo unspecified)
inactive: activity, negative = inhibition [1, 2] 0.257% | activity, negative = inhibition [1, 3] 5.29% | Potency (3D7) | Potency (7G8) | Potency (AA1029) | Potency (AS120) | Potency (ATS189) | Potency (ATS95) | Potency (C2A) | Potency (CP185) | Potency (CP191) | Potency (CP192) | Potency (CP194) | Potency (CP201) | Potency (CP203) | Potency (CP211) | Potency (CP215) | Potency (CP217) | Potency (CP237) | Potency (CP238) | Potency (CP247)

NC(N)=NC(=O)Cc1c(Cl)cccc1Cl
active: Potency ([1]; parasite line A) 5.62 µM | Potency ([1]; parasite line B) 5.01 µM | Potency (7G8) 12.6 µM | Potency (CP191) 8.91 µM | Potency (CP217) 6.31 µM
inactive: Potency (3D7) | Potency (CP238)

CCN(CC)CCNC(=O)c1cc(S(C)(=O)=O)ccc1OC
inactive: activity, negative = inhibition ([1]; at 12.8 µM (top of the series), parasite line A) 11.8% | activity, negative = inhibition ([1]; at 12.8 µM (top of the series), parasite line B) 10.3% | Potency (3D7) | Potency (7G8) | Potency (AA1029) | Potency (AS120) | Potency (ATS189) | Potency (ATS95) | Potency (C2A) | Potency (CP185) | Potency (CP191) | Potency (CP217) | Potency (CP237) | Potency (CP238) | Potency (CP247)

CCn1cc(C(=O)O)c(=O)c2cc3c(cc21)OCO3
inactive: activity, negative = inhibition [1, 2] -8.68% | activity, negative = inhibition [1, 3] -3.36% | Potency (3D7) | Potency (AA1029) | Potency (AS120) | Potency (ATS189) | Potency (ATS95) | Potency (C2A) | Potency (CP185) | Potency (CP191) | Potency (CP192) | Potency (CP194) | Potency (CP201) | Potency (CP203) | Potency (CP211) | Potency (CP215) | Potency (CP217) | Potency (CP237) | Potency (CP238) | Potency (CP247)

NC(=O)N1c2ccccc2C=Cc2ccccc21
inactive: activity, negative = inhibition [1, 2] -22.9% | activity, negative = inhibition [1, 3] -3.8% | Potency (3D7) | Potency (7G8) | Potency (AA1029) | Potency (AS120) | Potency (ATS189) | Potency (ATS95) | Potency (C2A) | Potency (CP185) | Potency (CP191) | Potency (CP192) | Potency (CP194) | Potency (CP201) | Potency (CP215) | Potency (CP217) | Potency (CP237) | Potency (CP238) | Potency (CP247)

FC(F)(F)c1ccccc1-n1ccnc1
inactive: activity, negative = inhibition [1, 2] 11.5% | activity, negative = inhibition [1, 3] -3.4% | Potency (3D7) | Potency (7G8) | Potency (AA1029) | Potency (AS120) | Potency (ATS189) | Potency (ATS95) | Potency (C2A) | Potency (CP185) | Potency (CP191) | Potency (CP192) | Potency (CP194) | Potency (CP201) | Potency (CP211) | Potency (CP215) | Potency (CP217) | Potency (CP237) | Potency (CP238) | Potency (CP247)

CNCCC(Oc1ccccc1OC)c1ccccc1 (stereo unspecified)
inactive: activity, negative = inhibition [1, 2] 3.02% | activity, negative = inhibition [1, 3] -7.17% | Potency (3D7) | Potency (C2A) | Potency (CP191) | Potency (CP192) | Potency (CP211) | Potency (CP215) | Potency (CP237)
active: Potency (7G8) 4.47 µM | Potency (AA1029) 10 µM

COc1ccc(CN(CCN(C)C)c2ccccn2)cc1
active: Potency (CP237) 5.01 µM
inactive: activity, negative = inhibition [1, 2] -7.89% | activity, negative = inhibition [1, 3] -2.95% | Potency (3D7) | Potency (7G8) | Potency (AS120) | Potency (ATS189) | Potency (C2A) | Potency (CP185) | Potency (CP191) | Potency (CP192) | Potency (CP201) | Potency (CP211) | Potency (CP215) | Potency (CP217) | Potency (CP238) | Potency (CP247)

Cc1ccc(=O)n(-c2ccccc2)c1
inactive: activity, negative = inhibition [1, 2] 12.4% | activity, negative = inhibition [1, 3] 18.6% | Potency (3D7) | Potency (7G8) | Potency (AA1029) | Potency (AS120) | Potency (ATS189) | Potency (ATS95) | Potency (C2A) | Potency (CP185) | Potency (CP191) | Potency (CP192) | Potency (CP194) | Potency (CP201) | Potency (CP211) | Potency (CP215) | Potency (CP217) | Potency (CP237) | Potency (CP238) | Potency (CP247)

COc1cc2c(cc1OC)-c1cc(=Nc3c(C)cc(C)cc3C)n(C)c(=O)n1CC2
active: Potency ([1]; parasite line A) 2.82 µM | Potency ([1]; parasite line B) 2.51 µM | Potency (3D7) 2.51 µM | Potency (7G8) 0.891 µM | Potency (AA1029) 2.82 µM | Potency (AS120) 3.55 µM | Potency (ATS189) 7.94 µM | Potency (ATS95) 3.55 µM | Potency (C2A) 2.82 µM | Potency (CP185) 5.62 µM | Potency (CP191) 3.98 µM | Potency (CP192) 9.53 µM | Potency (CP194) 4.78 µM | Potency (CP201) 4.26 µM | Potency (CP215) 5.36 µM | Potency (CP217) 3.55 µM | Potency (CP237) 3.16 µM | Potency (CP238) 10 µM | Potency (CP247) 5.62 µM

O=C1NCN(c2ccccc2)C12CCN(CCCC(c1ccc(F)cc1)c1ccc(F)cc1)CC2
active: Potency ([1]; parasite line A) 3.16 µM | Potency ([1]; parasite line B) 7.94 µM | Potency (3D7) 3.55 µM | Potency (7G8) 3.16 µM | Potency (AA1029) 5.01 µM | Potency (AS120) 4.47 µM | Potency (ATS189) 10 µM | Potency (ATS95) 8.91 µM | Potency (C2A) 7.08 µM | Potency (CP185) 10 µM | Potency (CP191) 5.62 µM | Potency (CP217) 8.91 µM | Potency (CP237) 6.31 µM | Potency (CP238) 8.91 µM | Potency (CP247) 7.08 µM
